The record followed here is PubChem BioAssay AID602144 (Vanderbilt Specialized Chemistry Center, 2011).

The structures appear in SMILES notation. Activity calls are given as the source filed them. Cut-off read from the data, not from the text of the source: active = remaining activity below about 50%; inactive = the rest.

A word on the remaining activity: it is the signal under treatment as a percentage of the control signal.

The target of the assay is Phospholipase D1 (Homo sapiens) (UniProt Q13393). The experiment in a line: cellular phospholipase D1 activity inhibition – Calu-1 cells, single concentration (AID 602144).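 Note: tested at 200 nM.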 Particulars: cellular PLD1 activity, active compounds read low.
Phospholipase D1 (Homo sapiens), sequence (Q13393 whole entry, looked up): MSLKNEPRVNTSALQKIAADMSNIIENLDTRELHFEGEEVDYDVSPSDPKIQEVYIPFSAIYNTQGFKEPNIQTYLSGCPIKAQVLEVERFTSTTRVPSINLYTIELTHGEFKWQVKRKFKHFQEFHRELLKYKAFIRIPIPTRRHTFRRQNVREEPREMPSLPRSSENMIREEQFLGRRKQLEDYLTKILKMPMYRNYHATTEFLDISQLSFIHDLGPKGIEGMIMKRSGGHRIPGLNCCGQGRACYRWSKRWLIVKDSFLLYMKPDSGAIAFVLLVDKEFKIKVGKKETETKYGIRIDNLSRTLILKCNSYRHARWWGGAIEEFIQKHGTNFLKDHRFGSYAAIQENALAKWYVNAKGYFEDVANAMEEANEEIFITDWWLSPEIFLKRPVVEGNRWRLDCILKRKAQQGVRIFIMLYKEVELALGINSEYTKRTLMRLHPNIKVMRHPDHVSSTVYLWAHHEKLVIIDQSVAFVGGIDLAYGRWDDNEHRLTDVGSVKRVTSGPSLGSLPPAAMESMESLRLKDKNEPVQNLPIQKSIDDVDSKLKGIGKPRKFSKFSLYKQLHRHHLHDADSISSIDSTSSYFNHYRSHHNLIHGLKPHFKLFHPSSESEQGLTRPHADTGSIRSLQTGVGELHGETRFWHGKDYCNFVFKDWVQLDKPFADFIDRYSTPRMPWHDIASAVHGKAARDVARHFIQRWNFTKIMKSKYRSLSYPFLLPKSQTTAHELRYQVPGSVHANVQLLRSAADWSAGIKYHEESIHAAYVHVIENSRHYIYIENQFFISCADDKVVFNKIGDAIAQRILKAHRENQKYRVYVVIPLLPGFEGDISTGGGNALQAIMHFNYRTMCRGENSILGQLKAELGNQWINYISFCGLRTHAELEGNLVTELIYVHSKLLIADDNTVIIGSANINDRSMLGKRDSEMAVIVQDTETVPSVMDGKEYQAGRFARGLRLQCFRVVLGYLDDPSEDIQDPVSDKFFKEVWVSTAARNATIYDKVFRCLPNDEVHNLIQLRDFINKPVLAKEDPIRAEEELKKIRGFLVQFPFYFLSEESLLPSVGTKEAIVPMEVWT
Phospholipase D1 (Homo sapiens), sequence (Q13393 whole entry, looked up): as above
`O=C(NCCN1CCC(n2c(=O)[nH]c3ccccc32)CC1)c1cc2ccccc2c2ccccc12`: the remaining activity was 7.23% (active).

Take `O=C(NCCN1CCN(c2ccncc2)CC1)c1cc2ccccc2s1`: the remaining activity was 147% (inactive).

As to `O=C(NCCN1CCC(n2c(=O)[nH]c3ccccc32)CC1)Nc1cccc(OC(F)(F)F)c1`, the remaining activity was 131% (inactive).

For the compound `COc1ccc(S(=O)(=O)NCCN2CCC(n3c(=O)[nH]c4ccccc43)CC2)cc1OC`, the remaining activity was 115% (inactive).

For the compound `Cn1c(=O)n(C2CCN(CCNC(=O)[C@H]3C[C@@H]3c3ccccc3)CC2)c2ccccc21`, the remaining activity is 76.2% (inactive).

For `CCCCS(=O)(=O)NCCN1CCC(n2c(=O)[nH]c3ccccc32)CC1`, the remaining activity was 124% (inactive).

With `Cc1ccc(C(=O)NCCN2CCC(n3c(=O)[nH]c4cc(Br)ccc43)CC2)cc1`, the remaining activity is 3.74% (active).

With `C[C@@H](CN1CCC(n2c(=O)[nH]c3cc(I)ccc32)CC1)NC(=O)c1ccc2ccccc2c1`, the remaining activity was 20.1% (active).

For `C[C@@H](CN1CCC(n2c(=O)[nH]c3ccc(F)cc32)CC1)NC(=O)c1ccc(Cl)cc1`, the remaining activity was 17.7% (active).

For the compound `C[C@@H](CN1CCC(n2c(=O)[nH]c3cc(-c4cccnc4)ccc32)CC1)NC(=O)[C@H]1C[C@@H]1c1ccccc1`, the remaining activity is 53.2% (inactive).

Take `O=C(NCCN1CCC(n2c(=O)[nH]c3ccccc32)CC1)c1cnc2ccccc2n1`: the remaining activity was 83.7% (inactive).

Consider `O=C(NCCN1CCN(c2ccccn2)CC1)c1ccc(F)cc1`, for which the remaining activity was 126% (inactive).

For the compound `O=C(NCCN1CCC(C(=O)NCC2CC2)CC1)c1ccc2ccccc2c1`, the remaining activity is 106% (inactive).

With `O=C(c1ccc(Cl)cc1)N1CCC(n2c(=O)[nH]c3cc(Cl)ccc32)CC1`, the remaining activity was 79.2% (inactive).

As for `O=C(NCCN1CCC(n2c(=O)[nH]c3cc(Cl)ccc32)CC1)c1ccc(Cl)cc1`, the remaining activity is 7.16% (active).

Turning to `C[C@@H](CN1CCC(n2c(=O)[nH]c3ccccc32)CC1)NC(=O)c1cc2cc(F)ccc2[nH]1`, the remaining activity was 30.1% (active).

Consider `O=c1[nH]c2ccccc2n1C1CCN(CCNC(=S)Nc2ccccn2)CC1`, for which the remaining activity was 148% (inactive).

On to `C[C@@H](CN1CCC(n2c(=O)[nH]c3cc(Br)ccc32)CC1)NC(=O)c1ccc(F)cc1`, for which the remaining activity was 16.1% (active).

Take `O=C(NCCN1CCC(n2c(=O)[nH]c3ccccc32)CC1)c1ccc2ccc3c4c2c1CC=C4CC=C3`: the remaining activity is 95.6% (inactive).

Regarding `O=c1[nH]c2ccccc2n1C1CCN(CCNS(=O)(=O)c2cc(Cl)ccc2Cl)CC1`, the remaining activity is 104% (inactive).

For the compound `O=C(NCCN1CCC(n2c(=O)[nH]c3ccccc32)CC1)c1cnccn1`, the remaining activity is 76.7% (inactive).

`COc1cccc(N2CCN(CCNC(=O)c3ccc(F)cc3)CC2)c1`: the remaining activity was 110% (inactive).

For the compound `CC(=O)c1cccc(NC(=O)NCCN2CCC(n3c(=O)[nH]c4ccccc43)CC2)c1`, the remaining activity was 137% (inactive).

`O=C(NCCN1CCN(c2ccccn2)CC1)c1ccc(C(F)(F)F)cc1`: the remaining activity was 152% (inactive).

Regarding `O=C(NCCN1CCC(C(=O)NCCCN2CCOCC2)CC1)c1ccc2ccccc2c1`, the remaining activity was 68.3% (inactive).

On to `O=C(NCCN1CCN(c2ncccn2)CC1)c1ccc(Cl)cc1`, for which the remaining activity is 80.9% (inactive).

As to `Cc1cccc(NC(=S)NCCN2CCC(n3c(=O)[nH]c4ccccc43)CC2)c1`, the remaining activity is 148% (inactive).

For `Cc1ccc(C(=O)N[C@@H](C)CN2CCC(n3c(=O)[nH]c4cc(Cl)ccc43)CC2)cc1`, the remaining activity was 12.1% (active).

As to `Cc1ccc(C(=O)NCCN2CCN(c3ncccn3)CC2)cc1`, the remaining activity was 84.2% (inactive).

Regarding `O=C(NCCN1CCC(n2nnc3ccccc32)CC1)c1ccc2ccccc2c1`, the remaining activity is 19.1% (active).

For the compound `CC(C)[C@@H](CN1CCC(n2c(=O)[nH]c3ccccc32)CC1)NC(=O)c1ccc(F)cc1`, the remaining activity was 103% (inactive).

For the compound `O=C(NCCN1CCC(n2c(=O)[nH]c3ccccc32)CC1)c1ccc(-c2ccccc2)o1`, the remaining activity was 38.7% (active).

With `C[C@@H](CN1CCC(n2c(=O)[nH]c3ccccc32)CC1)NC(=O)c1ccc(F)c(F)c1`, the remaining activity was 21.3% (active).

On to `O=C(CCc1ccc(F)cc1)NCCN1CCC(n2c(=O)[nH]c3ccccc32)CC1`, for which the remaining activity was 75.2% (inactive).

As for `C[C@@H](CN1CCC2(CCc3ccccc32)CC1)NC(=O)c1cnc2ccccc2c1`, the remaining activity was 129% (inactive).

Regarding `O=C(CCCN1CCC(O)(c2ccc(Cl)cc2)CC1)c1ccc(F)cc1`, the remaining activity was 80.1% (inactive).

For the compound `CC(C)[C@@H](CN1CCC(n2c(=O)[nH]c3ccccc32)CC1)NC(=O)[C@@H]1C[C@H]1c1ccccc1`, the remaining activity is 82.9% (inactive).

With `C[C@@H](CN1CCC(n2c(=O)[nH]c3ccccc32)CC1)NC(=O)C1C[C@H]1c1ccccc1` (stereo not given in full), the remaining activity was 25.5% (active).

As for `Cn1c(=O)n(C2CCN(CCNC(=O)c3ccc(F)cc3)CC2)c2ccccc21`, the remaining activity is 84.4% (inactive).

With `C[C@@H](CN1CCC2(CC1)CCN(C)C2=O)NC(=O)c1cnc2ccccc2c1`, the remaining activity was 127% (inactive).
